Most compounds without a hit are left out; they make up all but 7.5% or so of the library.
SMN2 splice enh: SMN2 splice variant enhancement; actives 2.8% (n = 210,000); Potency, µM (titrated, usually from 46.1 µM), for the others: at the top dose activity change, positive = activation, usual class: activators; AID 1458; HEK293 SMN2-luciferase splicing reporter, luminescence, 30-36 h; also: % of control where 0% means no effect; nearly all actives have a fitted effect of over 55% in size
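HEK293 cells carry an SMN2 […]–luciferase reporter in which exon 7 inclusion puts luciferase in frame. Cells were plated 10-12 h before compound addition, then incubated 30-36 h at 37C. ONE-Glo luminescence was read; sodium butyrate at 4.5 mM final served as control.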
Rab9 promoter act: Rab9 promoter activation | Huh7 Rab9 promoter-luciferase reporter, luminescence, 24 h | Potency, µM (top dose mostly 9.22 µM), without a hit: at the highest dose activation, negative = inhibition, actives largely listed as activators | actives 2.8% (n = 320,000) | AID 485297; also: % of control where 0% means no effect; nearly all actives have a fitted effect of over 60% in size
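Steps: seed 1500 Huh7 Rab9-luc cells per well, rest 2 h at 37 °C; add compound in DMSO; incubate 24 h; add luciferase reagent, 10 min ambient; read luminescence.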
ELG1 genotox: inducers of genotoxicity in HEK293T ELG1-luciferase cells | HEK293T ELG1-luciferase reporter, luminescence, 16 h | Potency, µM (highest dose often 46 µM), for the others: at the top dose activity change, positive = activation, usual class: activators | actives 1.3% (n = 330,000); also: % of control where 0% means no effect; nearly all actives have a fitted effect of over 60% in size
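Genotoxic stress is detected as increased luminescence from luciferase-tagged ELG1 in HEK293T cells, measured with ONE-Glo after a 16 hr treatment at 37 °C.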
FLuc modulator: counter-screen for miR-21 project: firefly luciferase inhibitors or activators; actives 6.9% (n = 360,000); P08659; Potency, µM (series often up to 57.5 µM), without a hit: at the top dose activity change, negative = inhibition, most hits filed as inhibitors; purified FLuc, Km substrates, luminescence inhibition;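 also: plate controls were vehicle for no effect and reference inhibitor for full effect; nearly all actives have a fitted effect of over 55% in size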
Target sequence (P08659 whole entry, looked up): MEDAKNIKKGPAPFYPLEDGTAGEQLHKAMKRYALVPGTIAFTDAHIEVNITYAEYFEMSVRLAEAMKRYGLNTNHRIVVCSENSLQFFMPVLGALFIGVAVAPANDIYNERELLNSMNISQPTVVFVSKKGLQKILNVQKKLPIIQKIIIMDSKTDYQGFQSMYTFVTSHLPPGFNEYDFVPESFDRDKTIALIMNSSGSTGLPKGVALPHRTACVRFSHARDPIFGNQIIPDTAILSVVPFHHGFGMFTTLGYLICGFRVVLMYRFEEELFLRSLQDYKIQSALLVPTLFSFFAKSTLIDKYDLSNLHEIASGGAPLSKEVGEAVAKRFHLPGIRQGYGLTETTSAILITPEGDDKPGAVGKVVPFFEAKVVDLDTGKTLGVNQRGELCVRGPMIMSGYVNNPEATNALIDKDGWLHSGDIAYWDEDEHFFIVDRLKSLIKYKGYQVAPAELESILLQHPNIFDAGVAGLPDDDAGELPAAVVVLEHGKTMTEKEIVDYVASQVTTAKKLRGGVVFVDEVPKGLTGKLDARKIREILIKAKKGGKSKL
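Biochemical qHTS of compounds, final roughly 60 µM downward over six points, against 10 nM purified firefly luciferase using Km concentrations of substrates (10 uM D-luciferin, 10 uM ATP) in Tris acetate pH 7.5 buffer; luminescence output.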
Luc counter: blocks Kinase-Glo luciferase, a counter-screen artifact; Q27757; Kinase-Glo luciferase, ATP luminescence, 8 min; Potency, µM (titrated, usually from 38.3 µM), for the others: at the highest dose activity change, negative = inhibition, most hits filed as inhibitors; actives 0.28% (n = 200,000); AID 1379; also: % is scaled to controls: 0 for no effect and ±100 for the full control effect; nearly all actives have a fitted effect of over 60% in size
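Luminescence was the read-out, taken after 8-minute incubation at ambient temperature. Luciferase turned over luciferin with 10 uM ATP in imidazole pH 7.2 buffer containing KCl, MgCl2, Tween 20 and BSA.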
NPC1 prom act: activators of NPC1 promoter; actives 2.4% (n = 320,000); Potency, µM (highest dose often 9.22 µM), without a hit: top-dose activation, hits mostly activators; Huh7 NPC1 promoter luciferase reporter, 24 h; also: % of control where 0% means no effect; nearly all actives have a fitted effect of over 60% in size
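Quantitative HTS used a cell-based reporter: Huh7 cells stably bearing the NPC1 promoter upstream of luciferase were treated with compounds for 24 h, and promoter activation was read as luminescence.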
An asterisk follows results filed as active; ? = inconclusive; nt = no result given; ! = not active in a repeat; [ ] = remark or other dose. Calls follow the shape of the dose curve; as a rule, active = well fitted curve in the direction sought with a large enough effect; inconclusive = small, poorly fitted or top-dose-only effect, or another doubt; inactive = no such curve, though single readings can be large; an effect the other way counts as inactive or inconclusive. Potency is read from the fitted curve at half-maximal effect.

SMILES	SMN2 splice enh	Rab9 promoter act	ELG1 genotox	FLuc modulator	Luc counter	NPC1 prom act
O=C1/C(=C/c2ccc3c(c2)OCO3)Oc2cc(OCC(=O)N3CCC[C@H]3C(=O)O)ccc21	nt	-1%	-2%	0.54µM*	nt	2%
CN1CCN(c2ccc(NC(=O)CSc3ccccc3)cc2F)CC1	11µM*	1.4µM*	2.1µM*	11µM*	-1%	1.8µM*
Cc1ccc(C(=O)N/N=C\c2ccccc2[N+](=O)[O-])cn1	13µM*	2.8µM*	9%	12µM*	-8%	3.5µM*
O=C(CC1NCCNC1=O)Nc1ccc(F)c(Cl)c1 (stereo not drawn)	6%	nt	nt	-3%	nt	nt
COc1ccc(C(=O)NCc2ccc(-c3nc4ccccc4s3)cc2)cc1	-6%	22%	-1%	2.4µM*	-1%	24%
O=C(CC(=O)NCCc1ccccc1)NCCc1ccccc1	nt	-3%	1%	-2%	nt	-3%
O=C(COc1ccccc1F)OCc1cc(=O)n2nc(-c3cccs3)sc2n1	nt	nt	nt	-7%	nt	nt
CCc1ccc(NC(=O)c2noc3c2CCC3)cc1	13µM*	0.56µM*	0.82µM*	0.67µM*	-20%	1µM*
O=C(CCSc1ccccc1)NC1CCCC1	21%	1%	?	15µM*	-3%	3%
c1ccc(-c2cc(-c3ccccc3)n3ncnc3n2)cc1	-31%	-9%	3%	0%	10%	-1%
COc1ccc(C(=O)Nc2cccc(-c3ccc(N4CCOCC4)nn3)c2)cc1OC	nt	2.8µM*	10%	0.76µM*	nt	?
COCOc1ccc(OC)cc1C(=O)/C=C/c1ccc(OC)c(Br)c1	-4%	nt	nt	nt	0%	nt
CCOC(=O)c1cc(NC(=O)c2ccc(Cl)cc2)c(=O)n2c1oc1ccccc12	-3%	nt	nt	3%	nt	nt
Cn1c(=O)[nH]c(=O)c2c1nc(SCC(N)=O)n2Cc1cccc(Br)c1	nt	-8%	21µM*	1%	nt	2%
COc1ccc(OC)c(CNC(=O)Cn2ncc3c([nH]c4ccc(C)cc43)c2=O)c1	nt	nt	nt	0%	nt	nt
CCN(CC)CCn1c(=N)n(CCOc2ccccc2Cl)c2ccccc21	-5%	nt	nt	3%	nt	nt
COc1ccccc1Cn1c(CNS(=O)(=O)c2cccc([N+](=O)[O-])c2)nc2cccnc21	nt	nt	nt	-1%	nt	nt
O=c1nc2c(-c3cccc(Br)c3)n[nH]n2c2ccccc12	nt	3.5µM*	?	4.8µM*	nt	?
c1cncc(-c2nc(-c3ccc4c(c3)OCO4)cs2)c1	nt	1.6µM*	?	4.8µM*	-3%	2.8µM*
CC(C)(C)c1ccc(C(=O)NNC(=S)NCC2CCCO2)cc1 (stereo not drawn)	-28%	0%	0%	-12%	3%	-1%
O=C(CCS(=O)(=O)c1ccccc1)Nc1nc2c(s1)COc1ccccc1-2	-3%	1%	-5%	1%	-4%	0%
COc1ccc(-c2cc3nc(C)n(N)c(=O)c3s2)cc1	nt	0.0032µM*	?	0.076µM*	nt	0.079µM*
O=C(NC1CCCCC1)c1cc2nc3c(c(C(F)(F)F)n2n1)CCCC3	35µM*	3.5µM*	?	24µM*	0%	?
COc1ccc2oc(=N)c(C(=O)Nc3cccc(C)c3C)cc2c1	nt	4.5µM*	?	0.76µM*	nt	2.2µM*
COc1ccc(/C=C/C2=NC(=C\N(C)C)/C(=O)O2)cc1	23%	?	?	21µM*	-1%	?
SMILES	SMN2 splice enh	Rab9 promoter act	ELG1 genotox	FLuc modulator	Luc counter	NPC1 prom act
O=C(N/N=C/c1cc([N+](=O)[O-])ccc1O)C12CC3CC(CC(C3)C1)C2	-93%	-6%	5%	?	3%	1%
O=C(NNC(=O)c1ccc(Cl)cc1Cl)c1csc(-c2cccnc2)n1	nt	17%	3%	5.4µM*	nt	25%
O=C1CCN(CCc2ccccc2)CCN1[C@H](CSc1ccccc1)c1ccccc1	nt	8%	1%	?	nt	12%
COc1ccc(C(=S)Nc2ccc(N(C)C)cc2)cc1	11µM*	2.8µM*	?	1.5µM*	-6%	3.2µM*
COc1ccc2c(c1)CC(NC(=O)Nc1cc(Cl)ccc1OC)CO2 (stereo not drawn)	nt	nt	nt	3%	nt	nt
Fc1ccccc1/C=N/Nc1ncnc2ccccc12	11µM*	3.2µM*	?	1.7µM*	-8%	15%
Cc1ccc(S(=O)(=O)NC(CC(C)C)C(=O)NCC(c2ccco2)N2CCCCC2)cc1 (stereo not drawn)	nt	1%	?	19µM*	nt	0%
Cn1cnnc1SCC(=O)Nc1ccc2nc(SCc3ccccc3F)sc2c1	?	1.6µM*	?	6.7µM*	0%	2.8µM*
CCC(Cn1nnc2ccccc2c1=O)NC(=O)Nc1ccccc1Cl (stereo not drawn)	17%	nt	nt	-7%	nt	nt
COc1ccc(Cc2nc3ccc(C(=O)NCCCSC)cc3o2)cc1OC	nt	?	17%	17µM*	nt	?
Cc1cc(NC(=O)N2CCC(CN3CCCCCC3)CC2)ccc1Br	nt	nt	nt	3%	nt	nt
O=C(CC1(O)C(=O)N(CCc2ccccc2)c2ccc(Br)cc21)c1ccccc1O (stereo not drawn)	-14%	nt	nt	-13%	nt	nt
O=C1NC(c2ccc(Br)cc2)=N/C1=C/c1ccco1	7.1µM*	2.5µM*	?	0.6µM*	0%	3.5µM*
COc1cccc(Cn2c(=O)c(C)nc3cnc(N4CCOCC4)nc32)c1	-9%	nt	nt	nt	-2%	nt
Cc1cc(=O)oc2cc(OC(=O)c3ccco3)ccc12	nt	-8%	0%	17µM*	-11%	0%
CCOc1ccc(NC(=O)Cn2nc3c(cc2=O)CC(C)CC3)cc1 (stereo not drawn)	nt	nt	nt	-17%	nt	nt
Cc1ccccc1-c1nnc(-c2ccc(Br)cc2)o1	?	?	9.2µM*	?	-30%	?
COc1ccc(NC(=O)NC(=O)c2ccccc2)cc1	nt	0.71µM*	?	?	nt	1µM*
Cc1ccc(CNC(=O)c2ccc3c(c2)N(Cc2ccccc2F)C(=O)c2ccccc2S3(=O)=O)cc1	8%	nt	nt	2%	nt	nt
Cn1c(=O)c2c(nc(Oc3ccccc3)n2Cc2c(Cl)cccc2Cl)n(C)c1=O	6%	nt	nt	-5%	nt	nt
CCn1c(=O)c(C(=O)Nc2ccc(C)cc2)c(O)c2ccccc21	nt	22%	7%	?	nt	14%
COc1ccc(N2CC(c3nc(-c4ccccc4C)no3)CC2=O)cc1Cl (stereo not drawn)	nt	nt	nt	5%	nt	nt
COC(=O)c1cc(-c2ccc(OC)c(OC)c2)on1	nt	1%	1%	-11%	nt	-2%
